A selection: hits, their analogues and other compounds. The true share with any hit is near 1.1%.
HTR5A inv ctr = inverse agonist of human HTR5A in OPRM1-OPRD1 counter-screen. P47898. HTR5A cell line, luminescence, inverse agonism. inhibition, % at 9.3 µM. 0.083% of 340,000 active; in the data active means inhibition mostly above about 23%, no sharp cut-off; inactive means mostly below about 18%;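 further: 0% = cells with DMSO and 100% = no-cell wells with DMSO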
Target sequence (P47898 whole entry, looked up): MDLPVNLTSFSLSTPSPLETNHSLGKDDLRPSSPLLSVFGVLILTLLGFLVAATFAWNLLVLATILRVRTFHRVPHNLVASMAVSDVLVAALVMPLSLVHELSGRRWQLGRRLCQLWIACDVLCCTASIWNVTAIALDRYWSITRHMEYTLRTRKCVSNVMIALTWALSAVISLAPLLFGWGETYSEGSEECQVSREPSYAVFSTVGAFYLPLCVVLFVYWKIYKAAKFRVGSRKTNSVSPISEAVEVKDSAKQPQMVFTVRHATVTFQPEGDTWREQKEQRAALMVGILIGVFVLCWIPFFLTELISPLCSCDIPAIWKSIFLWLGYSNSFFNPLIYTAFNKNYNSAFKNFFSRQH
MOR-DOR inv ag = mu-delta opioid heterodimer inverse agonism | inhibition, % at 9.3 µM | P35372+P41143 | 0.21% of 340,000 active | cell-based MOR-DOR heterodimer luminescence; in the data active means inhibition above about 22%, passing the limit was not always enough;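 further: 0% = cells with DMSO and 100% = wells without cells with DMSO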
HTR5A ag ctr = HTR5A agonism, opioid heterodimer counter-screen | activation, % at 9.3 µM | HTR5A agonist assay, luminescence, cell-based | 0.61% of 340,000 active; in the data active means activation mostly above about 9.5%, no sharp cut-off; inactive means mostly below about 7.6%;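 further: 0% = cells with vehicle only and 100% = reference agonist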
OPRM1-OPRD1 ag = OPRM1-OPRD1 heterodimerization agonism. P35372+P41143. AID 504326. activation, % at 9.3 µM. 0.3% of 340,000 active. cells, luminescence;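 further: 0% = vehicle-treated cells and 100% = reference agonist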
OPRM1-D1 ag cf = confirmation of human OPRM1-OPRD1 heterodimerization agonists; shares compounds with OPRM1-OPRD1 ag; cells, MOR-DOR heterodimerization, luminescence complementation; activation, % at 9.3 µM; 45% of 830 active;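 further: 0% = vehicle-treated cells and 100% = reference agonist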
HTR5A ag counter = counter-screen for OPRM1-OPRD1 agonists: human HTR5A agonism; 8% of 830 active; AID 504905; activation, % at 9.3 µM; HTR5A agonist counterscreen, cell luminescence; shares compounds with OPRM1-OPRD1 ag; in the data active means activation above about 17%;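 further: 0% = vehicle-treated cells and 100% = reference agonist response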
* = called active by the depositor. Unless noted, no stated cut-off is given here; in the data, active means activation above about 18%; inactive means the rest.

How did CN(C)C(CNC(=O)CCNS(=O)(=O)c1ccccc1C(F)(F)F)c1ccccc1 (configuration not stated) do in these assays?
HTR5A inv ctr: -5; MOR-DOR inv ag: -104; HTR5A ag ctr: 2; OPRM1-OPRD1 ag: 25*; OPRM1-D1 ag cf: 29*; HTR5A ag counter: 3

What do the screens show for `CC(=O)CSc1ccc(-c2nc3cc(C)c(C)cc3[nH]2)cn1`?
HTR5A inv ctr: -13; MOR-DOR inv ag: -242; HTR5A ag ctr: -6; OPRM1-OPRD1 ag: 47*; OPRM1-D1 ag cf: 32*; HTR5A ag counter: 0

Results for CNCc1cc(Br)c(OCC(=O)Nc2ccccc2OC)c(OC)c1 ?
HTR5A inv ctr: -11; MOR-DOR inv ag: 2; HTR5A ag ctr: 4; OPRM1-OPRD1 ag: 0

How did O=C(COC(=O)c1cn(-c2ccccc2)nc1-c1ccc(F)cc1)Nc1ncc(Cl)cc1Cl do in these assays?
HTR5A inv ctr: -1; MOR-DOR inv ag: -2; HTR5A ag ctr: 4; OPRM1-OPRD1 ag: 0

Results for Cn1ccsc1=NC(=O)c1cc(S(=O)(=O)N2CCOCC2)ccc1F ?
HTR5A inv ctr: 0; MOR-DOR inv ag: 9; HTR5A ag ctr: 0; OPRM1-OPRD1 ag: -1

What do the screens show for `COc1cccc(C(=O)O[C@@H]2[C@H](Cc3ccccc3)NS(=O)(=O)[C@H]3C[C@@H]4C=C[C@]23O4)c1`?
HTR5A inv ctr: 5; MOR-DOR inv ag: 24; HTR5A ag ctr: 2; OPRM1-OPRD1 ag: -5

How did Cc1ccc(-c2cc(C(=O)Nc3ccncc3)c3ccccc3n2)cc1 do in these assays?
HTR5A inv ctr: -31; MOR-DOR inv ag: -153; HTR5A ag ctr: 12; OPRM1-OPRD1 ag: 28*; OPRM1-D1 ag cf: 18; HTR5A ag counter: 15

How did CCOC(=O)C1(CCOc2ccccc2)CCN(Cc2cccc(OC)c2)CC1 do in these assays?
HTR5A inv ctr: -5; MOR-DOR inv ag: -93; HTR5A ag ctr: 1; OPRM1-OPRD1 ag: 19*; OPRM1-D1 ag cf: 1; HTR5A ag counter: 93*

What do the screens show for `O=C(COC(=O)CNC(=O)c1ccc(Cl)cc1Cl)NC(=O)NC1CCCCC1`?
HTR5A inv ctr: -13; MOR-DOR inv ag: 13; HTR5A ag ctr: 5; OPRM1-OPRD1 ag: -3

Results for O=[N+]([O-])c1sccc1CS(=O)(=O)c1ccccc1 ?
HTR5A inv ctr: -14; MOR-DOR inv ag: -7; HTR5A ag ctr: -2; OPRM1-OPRD1 ag: 1

What do the screens show for `Cc1nc(NC(=O)c2ccc(Br)o2)ccc1Br`?
HTR5A inv ctr: -27; MOR-DOR inv ag: -8; HTR5A ag ctr: 11; OPRM1-OPRD1 ag: 2

What do the screens show for `O=C(COC(=O)Cc1c(F)cccc1Cl)NNC(=O)c1ccccc1`?
HTR5A inv ctr: -5; MOR-DOR inv ag: 9; HTR5A ag ctr: 2; OPRM1-OPRD1 ag: -2

How did COc1ccc(/C=N/NC(=O)COc2ccc(Cl)cc2Cl)cc1Cn1nc(C)cc1C do in these assays?
HTR5A inv ctr: 7; MOR-DOR inv ag: -194; HTR5A ag ctr: 11; OPRM1-OPRD1 ag: 28*; OPRM1-D1 ag cf: 1; HTR5A ag counter: 5

Results for CCOC(=O)C1(CCOc2ccccc2)CCN(Cc2ccc(NC(C)=O)cc2)CC1 ?
HTR5A inv ctr: 10; MOR-DOR inv ag: inactive; HTR5A ag ctr: -4; OPRM1-OPRD1 ag: 92*; OPRM1-D1 ag cf: 8; HTR5A ag counter: 7

How did Cn1c(CN2CCN(c3cccc(Cl)c3)CC2)nc2ccccc21 do in these assays?
HTR5A inv ctr: 11; MOR-DOR inv ag: -141; HTR5A ag ctr: 3; OPRM1-OPRD1 ag: 29*; OPRM1-D1 ag cf: 124*; HTR5A ag counter: 2

What do the screens show for `COc1ccc(C2CC(c3ccc4ccccc4c3OC(C)=O)=NN2C(C)=O)cc1` (configuration not stated)?
HTR5A inv ctr: 10; MOR-DOR inv ag: inactive; HTR5A ag ctr: -3; OPRM1-OPRD1 ag: 129*; OPRM1-D1 ag cf: 21*; HTR5A ag counter: 10

How did CN(C)C(CNC(=O)c1cnc(Cl)c(Cl)c1)c1ccccc1 (configuration not stated) do in these assays?
HTR5A inv ctr: 3; MOR-DOR inv ag: inactive; HTR5A ag ctr: -1; OPRM1-OPRD1 ag: 353*; OPRM1-D1 ag cf: 374*; HTR5A ag counter: 0

Source: PubChem
